Results: ChEMBL document CHEMBL3988442, “University of Dundee, Small-Polar-MMV Screening Library” (2021)

Experiments:
[1] = molecular target: T1, Aspartate--tRNA(Asp/Asn) ligase (Mycobacterium tuberculosis (strain ATCC 25618 / H37Rv)) (UniProt P9WFW3); experiment: Assay for Asp RNA synthetase-1 from Mycobacterium tuberculosis; type: functional; design: scale not given: direction of the effect not stated beside the values; conditions: 30 µM; note: in the data most compounds retested in dose-response had high values
T1 sequence (whole entry): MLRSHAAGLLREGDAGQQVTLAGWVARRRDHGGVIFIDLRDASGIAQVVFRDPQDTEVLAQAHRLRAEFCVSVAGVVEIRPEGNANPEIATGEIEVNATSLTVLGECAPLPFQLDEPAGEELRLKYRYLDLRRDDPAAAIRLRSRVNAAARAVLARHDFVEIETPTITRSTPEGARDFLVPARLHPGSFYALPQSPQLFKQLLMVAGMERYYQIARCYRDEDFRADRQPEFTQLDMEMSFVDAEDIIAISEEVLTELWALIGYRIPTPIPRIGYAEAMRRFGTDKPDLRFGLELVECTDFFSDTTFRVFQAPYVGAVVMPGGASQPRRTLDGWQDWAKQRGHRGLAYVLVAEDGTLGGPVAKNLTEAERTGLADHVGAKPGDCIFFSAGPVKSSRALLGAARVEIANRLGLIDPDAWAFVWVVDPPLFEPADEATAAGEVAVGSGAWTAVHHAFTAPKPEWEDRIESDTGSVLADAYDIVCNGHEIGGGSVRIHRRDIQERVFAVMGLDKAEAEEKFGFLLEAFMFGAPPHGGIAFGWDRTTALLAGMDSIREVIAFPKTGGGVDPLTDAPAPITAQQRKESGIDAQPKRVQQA

[2] = molecular target: Shiga toxin 2 (Escherichia coli O157:H7) (UniProt P09385+P09386); experiment: E. coli 0.157:H7 Shiga Toxin SOP - stx2 screening assay; type: functional; design: scale not given: direction of the effect not stated beside the values; conditions: 30 µM

| Structure (SMILES) | Percent Effect [1] | Percent Effect [2] |
| --- | --- | --- |
| N#Cc1c(C2CC2)cc(-c2ccc(O)cc2)nc1N | -1.42% | 15.9% |
| CCCN1CCCn2nc(CNC(=O)CCc3scnc3C)cc2C1 | -0.334% | 3.64% |
| Cc1cnn(CC2CN(c3ncnc4ccccc34)CCO2)c1 (stereo unspecified) | -7% | 6.94% |
| COc1cccc(OCC2CCCN(C(C)=O)C2)c1 (stereo unspecified) | 3.99% | -11% |
| Cc1nc(N2CCCC2)ncc1-c1cc(O)nc(N2CCCC2)n1 | -6.71% | -0.674% |
| Cc1ccc2oc(C(=O)N3CCCC(c4noc(C)n4)C3)cc2n1 (stereo unspecified) | -6.59% | -27.4% |
| Cc1nc(C2CCCCN2C(=O)c2ccccc2)ncc1C(=O)N(C)C (stereo unspecified) | -6.63% | -5.42% |
| CN(C)CCCNC(=O)CNC(=O)N1CCc2c([nH]c3ccccc23)C1 | 4.82% | -42.4% |
| COCc1nc(C(=O)N2CCCC2c2noc(C(C)C)n2)cs1 (stereo unspecified) | 2.63% | -5.18% |
| CCn1cc(CN2CCCC(c3[nH]ncc3S(C)(=O)=O)C2)cn1 (stereo unspecified) | -1.6% | -18.8% |
| Cc1cnccc1CN1CC[C@@](C)(O)[C@H](Oc2ccccc2)C1 | -5.05% | -31% |
| CN(C(=O)c1ccccn1)c1nc2c(s1)CCc1c-2cnn1C | 50% | -76.1% |
| CC[C@@]1(O)CCN(C(=O)c2ccc(SC)cc2)C[C@H]1O | -1.2% | 5.8% |
| CS(=O)(=O)c1ccccc1C(=O)NCC1Cc2ccccc2O1 (stereo unspecified) | 9.98% | -13% |
| CC(C)CN(C)c1ccc(C(=O)N2CCCC2c2cnn(C)c2)cn1 (stereo unspecified) | -2.28% | 21% |
| COCCCN1CC2(CCCCN2C(=O)c2ccsc2)CC1=O (stereo unspecified) | -3.53% | -5.69% |
| Cc1cc(C)n(CC2CCCN2CCCS(=O)(=O)N(C)C)n1 (stereo unspecified) | 2.38% | 0.632% |
| COC1CCN(C(=O)CCc2c(C)nc3ccnn3c2C)CC1 | -6.77% | 21% |
